Source: PubChem (several laboratories)
ROCK2 inh – ROCK2 (human) kinase inhibition. 60,000 tested, 0.35% active. purified ROCK2, Kinase-Glo ATP depletion luminescence. O75116. inhibition, % at 6 µM;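 active = inhibition above the screen-wide mean inhibition plus 3 SD, cut at about 18% in these data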
D1 mod – allosteric modulators of human D1 dopamine receptor; HEK293 D1, CRE-luciferase, dopamine EC30 potentiation; actives deviate in either direction; B-score at 10 µM; 58,000 tested, 5.9% active;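 active = luminescence count or its row- and column-corrected plate score outside the 99.7% band of the plate's sample wells, on either side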
Target sequence (P21728 whole entry, looked up): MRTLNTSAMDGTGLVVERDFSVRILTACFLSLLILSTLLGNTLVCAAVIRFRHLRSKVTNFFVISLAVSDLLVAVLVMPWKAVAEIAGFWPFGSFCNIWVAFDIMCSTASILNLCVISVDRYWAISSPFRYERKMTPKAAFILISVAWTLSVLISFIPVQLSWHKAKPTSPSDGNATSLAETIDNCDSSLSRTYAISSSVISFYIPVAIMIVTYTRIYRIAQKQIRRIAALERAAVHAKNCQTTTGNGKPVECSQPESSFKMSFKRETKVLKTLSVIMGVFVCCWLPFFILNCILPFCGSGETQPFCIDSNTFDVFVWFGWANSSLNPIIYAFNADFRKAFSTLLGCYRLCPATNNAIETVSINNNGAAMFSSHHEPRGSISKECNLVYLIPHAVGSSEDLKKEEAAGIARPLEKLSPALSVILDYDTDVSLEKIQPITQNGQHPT
JNK3 blocker – blocks human JNK3 kinase activity | inhibition, % at 8 µM | 60,000 tested, 0.61% active | purified JNK3 kinase activity, HTS | P53779 | AID 746; in the data active = inhibition above about 17%
hDAT+cocaine – modulates human dopamine transporter uptake under cocaine; Q01959; LLC-PK1 hDAT cells, [14C]-dopamine uptake with cocaine IC80; actives deviate in either direction; B-score at 10 µM; 110,000 tested, 1.3% active; AID 449768;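 active = Z score or B-score, a plate-position-corrected score, falls beyond the plate's 99.7% confidence bounds, in either direction; inactive = both scores lie inside the 99.7% bounds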
PKA inh – inhibitors of human protein kinase A. P17612. PKA Kemptide phosphorylation, Kinase-Glo ATP luminescence. inhibition, % at 6 µM. 65,000 tested, 0.1% active. AID 524;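 active = inhibition above the screen-wide mean inhibition plus 3 SD, cut at about 21% in these data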
D1 mod confirm – confirmation of human D1 dopamine receptor allosteric modulators | luminescence at 10 µM | HEK293 D1 CRE-luciferase, dopamine EC30 potentiation; active compounds read high | AID 642 | 2,200 tested, 88% active | shares compounds with D1 mod;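 active = luminescence in either of two replicates above the same-plate mean plus 3 SD of the low-dose dopamine control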
D1 ag no DA – secondary test of D1 modulators: activity without dopamine | shares compounds with D1 mod | HEK293 D1 CRE-luciferase, luminescence, no dopamine; active compounds read high | luminescence at 10 µM | 1,900 tested, 0.8% active | AID 646; in the data active = luminescence above about 3900
Isoprot counter – counter-screen for D1 modulators: isoproterenol response in HEK293 cells. shares compounds with D1 mod. HEK293 D1 CRE-luciferase, isoproterenol EC30 counter-screen. calls only at 10 µM. 2,200 tested, 63% active. AID 647;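 active = luminescence in either replicate above plate mean of wells with a partly effective reference agonist dose plus 3 SD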;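 note: isoproterenol raises cAMP through native beta-adrenoceptor Gs so signal bypasses D1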
Numbers stand for hits; – = inactive; · = not tested or not shown; + = active, no number. The full list was thinned out, with hits kept by preference.

SMILES | ROCK2 inh | D1 mod | JNK3 blocker | hDAT+cocaine | PKA inh | D1 mod confirm | D1 ag no DA | Isoprot counter
CSc1c(C#N)c(N)c(C#N)c2c1COC(C)(C)C2 | – | 25 | – | – | – | 28108 | – | +
COc1ccc(CN(C(=O)c2ccco2)c2ccc(C)cc2)cc1OC | – | 10 | – | – | – | 22164 | – | +
CCOC(=O)CCCSc1nc2sc(C)c(C)c2c(=O)[nH]1 | – | 2.9 | – | – | – | 6744 | · | +
O=S(=O)(c1ccccc1)c1nc(-c2ccco2)oc1N1CCCCCC1 | – | 6.6 | – | – | – | 10268 | – | –
CCOC(=O)c1[nH]c2ccccc2c1NC(=O)C(C)(C)C | – | 4.5 | – | – | – | 7700 | – | –
CCOC(=O)N1CCN(C(=O)C(C)(C)Oc2ccc(Cl)cc2)CC1 | – | 1.91 | – | – | – | 7408 | – | –
CN(C)S(=O)(=O)N1CCN(c2ccc(Cl)cc2)CC1 | – | – | – | – | – | · | · | ·
O=C(c1ccccc1)N(Cc1ccccc1)c1ccccn1 | – | 5.8 | – | – | – | 9876 | · | –
COc1ccc(OCC2CNC(=O)O2)cc1 (configuration not stated) | · | · | · | · | – | · | · | ·
CCCCCC(=O)Nc1cccc(C2=NOC3(C2)C[C@@H](C(N)=O)N(C(=O)CC(c2ccccc2)c2ccccc2)C3)c1 (some centres not stated) | · | · | · | – | · | · | · | ·
CC1(c2nnc(-c3cccc(Cl)c3)o2)CC(c2cccnc2)=NO1 (configuration not stated) | · | · | · | – | · | · | · | ·
CC1CCc2nn(CC(=O)NCCN3CCCCC3C)cc2C1 (configuration not stated) | – | – | – | – | – | · | · | ·
CCOC(=O)c1[nH]c2ccccc2c1NC(=O)c1nonc1C | · | 5.8 | · | – | – | 11368 | – | +
CN(C)c1ccc(/C(=N\O)c2ccccc2)cc1 | – | 3.6 | – | – | – | 16920 | – | +
CCn1c(SCC(=O)Nc2cc(C)on2)nc2c(c1=O)SC(C)C2 (configuration not stated) | – | 6.2 | – | – | – | 6212 | – | –
O=c1[nH]c2c(s1)C(c1ccco1)C1C3CCC(C3)C1S2 (configuration not stated) | · | 25.9 | · | – | – | 19088 | – | +
c1cc(-c2nnc3sc(C4CCCCC4)nn23)ccn1 | – | · | – | – | – | · | · | ·
COc1ccc(NC(=O)c2ccc(COc3ccccc3Br)o2)cc1OC | – | – | – | – | – | · | · | ·
Cc1cccc(NC(=S)NNC(=O)CC(C)O)c1C (configuration not stated) | · | · | · | – | · | · | · | ·
Cc1cc(-n2nc(C)cc2C)nc(N)n1 | – | 5.59 | – | – | – | 10308 | · | +
O=C(CCCc1nc2ccccc2s1)N1CCN(S(=O)(=O)c2cccs2)CC1 | – | 4.2 | – | – | – | 8136 | – | –
COc1ccc(-c2cc(=O)oc3c(C)c(O)c(CN(C)C)cc23)cc1 | – | 3.6 | – | – | – | 9264 | – | –
COc1ccc(-c2cnnn2-c2ccc(N)cc2)cc1OC | – | 11 | – | – | – | 19800 | – | +
O=C1NCC(CN(c2ccccc2)c2ccccc2)O1 (configuration not stated) | – | 2.9 | – | – | – | 9384 | – | +
Fc1cccc(-c2cc3nc4c(c(N5CCC6(CC5)OCCO6)n3n2)CCCC4)c1 | · | – | · | – | – | · | · | ·
SMILES | ROCK2 inh | D1 mod | JNK3 blocker | hDAT+cocaine | PKA inh | D1 mod confirm | D1 ag no DA | Isoprot counter
C/C(Cl)=C/Cn1c(=O)c2c(nc(Br)n2Cc2ccccc2)n(C)c1=O | – | 4.8 | – | – | – | 11400 | – | +
CC(=O)NCCCc1c[nH]c2ccc(Cl)cc12 | – | – | – | – | – | · | · | ·
COc1ccc(CN2CCN(c3ccccn3)CC2)cc1OCc1ccccc1 | – | – | – | – | – | · | · | ·
Cn1c(Cn2c(=O)sc3ccccc32)nnc1SCC(=O)N1CCOCC1 | – | 5.1 | – | – | – | 8076 | – | –
CCCn1c(=O)c(C(=O)NCc2ccc(OC)c(OC)c2)c(O)c2ccccc21 | – | 4.47 | – | – | – | 9276 | – | +
CCC(Sc1nc(=O)cc(N)n1CCc1ccccc1)C(=O)Nc1ccccc1C#N (configuration not stated) | – | 5.2 | – | – | – | 3424 | – | –
Cc1cc(O)c(C=Nc2cccc(Cl)c2)c(=O)o1 | – | 3.8 | – | – | – | 8536 | – | –
CC(C)Nc1nc(SCC(=O)Nc2ccccc2)nc(N2CCOCC2)n1 | – | 14 | – | – | – | 20560 | – | +
CCc1nc(NCC2CCCO2)c2oc3ccccc3c2n1 (configuration not stated) | – | 6.05 | – | – | – | 12724 | · | +
O=C(/C=C1\NCC2c3ccccc3CCN2C1=O)c1ccccc1 (configuration not stated) | · | · | · | – | · | · | · | ·
CCCc1cc(=O)[nH]c(SCC(=O)Nc2ccc(OC(F)F)cc2)n1 | – | – | – | – | – | · | · | ·
COc1ccc2c(c1OC)C(=O)N(c1cccc(C)c1)C2=O | – | 4.6 | – | – | – | 10596 | – | +
CCn1c(SCC(=O)Nc2ccc(C(=O)OC)cc2)nnc1-c1cccs1 | – | – | – | – | – | · | · | ·
COc1ccc(-c2cc(N)n(S(=O)(=O)c3c(F)c(F)c(F)c(F)c3F)n2)cc1OC | – | 4.9 | – | – | – | 11216 | – | +
Cc1nc2sc3c(c2c(=O)[nH]1)CCC3 | – | 3.1 | – | – | – | 11308 | – | –
Nc1cc(C(=O)O)ccc1N1CCCCCC1 | – | – | – | – | – | · | · | ·
O=c1cc(-c2ccccc2)c2c([nH]1)CCCC2 | – | 5.25 | – | – | – | 7876 | – | –
CCOC(=O)c1cccnc1SCC(=O)NCc1ccccc1 | · | · | · | – | · | · | · | ·
COC(=O)c1[nH]c2cccc(Cl)c2c1NC(=O)CN(C)C1CCCCC1 | – | 11 | – | – | – | 16352 | – | +
CN(CCO)c1nc(N)c2c(N)nc3c(c2c1C#N)CC(=O)N3C1CCCC1 | · | · | · | – | · | · | · | ·
COC(=O)c1cc(Nc2ncnc3c2cnn3-c2ccccc2)cc(C(=O)OC)c1 | – | – | – | · | – | · | · | ·
Clc1ccc(-c2nnc3n2CCCCC3)cc1 | · | · | · | – | · | · | · | ·
Cc1nn(C)c(N)c1C(O)(c1nccn1C)C(F)(F)F (configuration not stated) | – | – | – | – | – | · | · | ·
COc1cccc(N2C(=O)C3ON(c4ccccc4)C(c4cccs4)C3C2=O)c1 (configuration not stated) | – | 15 | – | – | – | 6168 | – | –
Cc1nc2cc(-c3ccc(Cl)cc3)nn2c(C)c1CCC(=O)NCc1ccco1 | · | · | · | – | · | · | · | ·
CNC(=O)c1ccsc1NC(=O)c1ccc(Cl)s1 | – | 4.9 | – | – | – | 16692 | – | +
CCOC(=O)c1nn(-c2ccc(OC)cc2)c(=O)c2c(N)scc12 | – | 5.1 | – | – | – | 6660 | – | –
